The nature of assay [1]: growth inhibition of DIPG glioma cells, dose response, cell-based, SU-DIPG-XVII, MIPE5.0, CellTiter-Glo, qHTS (AID 1347060; cut-off not given, nearly all actives have AC50 up to about 26 µM;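 also: cells exposed to compound for 48 hours before viability readout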). Particulars: SU-DIPG-XVII viability, CellTiter-Glo ATP luminescence. On the technique in general: ATP-based viability assays read luminescence as a measure of living cells.
Assay [2] in a line: growth inhibition of DIPG glioma cells, dose response, cell-based, SU-DIPG-IV, MIPE4.0, CellTiter-Glo, qHTS (AID 1347063; cut-off not given, nearly all actives have AC50 up to about 30 µM;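 also: compound exposure lasted 48 hours before the viability readout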). Particulars: SU-DIPG-IV viability, CellTiter-Glo ATP luminescence.
Assay [3] is described as follows: viability loss in pontine glioma line – cell-based, SU-DIPG-XXV, MIPE5.0, CellTiter-Glo, qHTS, dose response (AID 1347065; cut-off not given, nearly all actives have AC50 up to about 26 µM;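 also: cells exposed to compound for 48 hours before ATP readout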). Particulars: CellTiter-Glo ATP luminescence.
Assay [4] can be described thus: JHH-DIPG-1 glioma cell viability, MIPE5.0 library, CellTiter-Glo luminescence, qHTS (AID 1347067; cut-off not given, nearly all actives have AC50 up to about 26 µM;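 also: cells exposed to compound for 48 hours before readout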). Particulars: JHH-DIPG-1 glioma viability, CellTiter-Glo ATP luminescence.
A short description of assay [5]: SU-DIPG-XXV glioma cell viability, MIPE5.0 library, qHTS (AID 1347068; cut-off not given, nearly all actives have IC50 up to about 30 µM;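 as to IC50: cells exposed to compound for 48 hours before viability readout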). A general note: qHTS replaces the single test concentration by a dilution series.
Assay [6] is described as follows: growth inhibition of DIPG glioma cells, dose response, cell-based, SU-DIPG-XIII, MIPE5.0, CellTiter-Glo, qHTS (AID 1347064; cut-off not given, nearly all actives have AC50 up to about 23 µM;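 as to AC50: cells exposed to compound for 48 hours before the viability read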). Particulars: SU-DIPG-XIII viability, CellTiter-Glo ATP luminescence.
Assay [7] is described as follows: sensitizers of A549 cells to miR-34 induction, primary screen, imaging, A549 dox-inducible miR-34, nuclei and caspase counts (AID 1347080;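 active = compounds whose cell count with miR-34 switched on is under 0.7 times the count with it off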). Particulars: A549 miR-34 inducible, Hoechst nuclei count, 48 h.
A short description of assay [8]: modifiers of HSF1 nuclear foci, imaging, Selleck Cancer Library (AID 1347162; in the data active = plate-normalised HSF1 focus index below about 0.46). Particulars: human cells, at 10 µM; SSMD: measured here: HSF1 foci SSMD mean; cell count: measured here: cell number; plate-normalised HSF1 focus index: stronger effect = lower value.
Assay [9] in a line: survival rescue of mitochondrial mutant cells in low glucose, primary screen, MELAS cybrids, Rieske KO mouse fibroblasts, CellTiter-Glo (AID 1508586;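 active = mean z-score across replicates of 1.96 or higher in either the MELAS or the Rieske mutant cell line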;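 also: z relative to plate mean and SD of compound and empty wells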).
Assay [10] is described as follows: ovarian cancer cell viability with rucaparib, profiling panel, oncology-focused library, rucaparib conditional (AID 1508598). Particulars: patient-derived ovarian cancer cells, CellTiter-Glo viability, 144 h, stronger effect = lower value.
Where [11] appears, read: stronger effect = lower value, cell number ratio, induced over uninduced.
Setting [12] is: measured here: relative caspase fold change +Dox/-Dox.
[13] abbreviates: measured here: total cells with miR-34 induction, stronger effect = lower value.
The mark [14] stands for this setting: measured here: total cells without miR-34 induction.
Setting [15] is: MELAS cybrid survival, CellTiter-Glo 48 h, stronger effect = higher value.
The mark [16] stands for this setting: Rieske KO mouse fibroblast survival, CellTiter-Glo 72 h.

Inconclusive results are not listed. Active and inactive are the calls of the source.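 The calls were made as follows, unless noted: active = normalized viability below 100% at a tested concentration; inactive = the rest.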

With `CCC(=C/[C@H](C)C/C=C/C(C)=C/[C@@H](C)C(=O)[C@@H](C)[C@H](O)[C@@H](C)C/C(C)=C/C(=O)O)/C=C/[C@@H]1OC(=O)C=C[C@@H]1C`, the AC50 in assay [1] was 2.96 nM (active); in assay [2] it was 13.9 nM (active); in assay [3], 2.09 nM (active); in assay [4], 18600 nM (active). Besides, the IC50 in assay [5] is 833 nM (active).
Take `CS(=O)(=O)N1CCc2c(-c3cnc(N)nc3)nc(N3CCOCC3)nc21`: the AC50 in [1] was 1860 nM (active); in assay [2], 148 nM (active); in assay [6], 1180 nM (active); in [3], 525 nM (active). For the same compound, the IC50 in assay [5] was 934 nM (active). The fold change in assay [7] (setting [11]) is 0.998 (inactive); in [7] (setting [12]), 0.485. Also, the cell count was determined as 3180 in assay [7] (setting [13]), 3180 in assay [7] (setting [14]) and 7210 in assay [8]. In addition, the SSMD in [8] is -3.29. For the same compound, in [8], the plate-normalised HSF1 focus index was 0.883 (inactive). Also, the z-score is 3.23 (active) in [9] (setting [15]) and -1.3 in assay [9] (setting [16]). The viability is 100% (inactive) in assay [10] (at 0.000305 µM, OCI-C5x cells, with rucaparib 10 µM, 100% = cells with rucaparib alone); 117% (inactive) in assay [10] (at 0.000305 µM, OCI-C5x cells, without rucaparib); 117% (inactive) in assay [10] (at 0.000305 µM, OCI-P5x cells, with rucaparib 20 µM, 100% = cells with rucaparib alone); 109% (inactive) in assay [10] (at 0.000305 µM, OCI-P5x cells, without rucaparib); 103% (inactive) in [10] (at 0.00122 µM, OCI-C5x cells, with rucaparib 10 µM, 100% = cells with rucaparib alone); 117% (inactive) in [10] (at 0.00122 µM, OCI-C5x cells, without rucaparib). In addition, the viability in [10] (at 0.00122 µM, OCI-P5x cells, with rucaparib 20 µM, 100% = cells with rucaparib alone) is 115% (inactive); in assay [10] (at 0.00122 µM, OCI-P5x cells, without rucaparib), 111% (inactive); in assay [10] (at 0.00488 µM, OCI-C5x cells, with rucaparib 10 µM, 100% = cells with rucaparib alone), 96.5% (active); in assay [10] (at 0.00488 µM, OCI-C5x cells, without rucaparib) it was 111% (inactive); in assay [10] (at 0.00488 µM, OCI-P5x cells, with rucaparib 20 µM, 100% = cells with rucaparib alone), 113% (inactive); in [10] (at 0.00488 µM, OCI-P5x cells, without rucaparib), 112% (inactive). The viability in [10] (at 0.0195 µM, OCI-C5x cells, with rucaparib 10 µM, 100% = cells with rucaparib alone) is 106% (inactive); in assay [10] (at 0.0195 µM, OCI-C5x cells, without rucaparib) it was 125% (inactive); in [10] (at 0.0195 µM, OCI-P5x cells, with rucaparib 20 µM, 100% = cells with rucaparib alone), 115% (inactive); in [10] (at 0.0195 µM, OCI-P5x cells, without rucaparib) it was 111% (inactive); in assay [10] (at 0.0781 µM, OCI-C5x cells, with rucaparib 10 µM, 100% = cells with rucaparib alone), 87.7% (active); in [10] (at 0.0781 µM, OCI-C5x cells, without rucaparib), 115% (inactive). Besides, the viability is 112% (inactive) in [10] (at 0.0781 µM, OCI-P5x cells, with rucaparib 20 µM, 100% = cells with rucaparib alone); 110% (inactive) in assay [10] (at 0.0781 µM, OCI-P5x cells, without rucaparib); 91.8% (active) in assay [10] (at 0.313 µM, OCI-C5x cells, with rucaparib 10 µM, 100% = cells with rucaparib alone); 105% (inactive) in assay [10] (at 0.313 µM, OCI-C5x cells, without rucaparib); 109% (inactive) in assay [10] (at 0.313 µM, OCI-P5x cells, with rucaparib 20 µM, 100% = cells with rucaparib alone); 107% (inactive) in assay [10] (at 0.313 µM, OCI-P5x cells, without rucaparib). Further, the viability in assay [10] (at 1.25 µM, OCI-C5x cells, with rucaparib 10 µM, 100% = cells with rucaparib alone) is 75.9% (active); in assay [10] (at 1.25 µM, OCI-C5x cells, without rucaparib), 118% (inactive); in assay [10] (at 1.25 µM, OCI-P5x cells, with rucaparib 20 µM, 100% = cells with rucaparib alone) it was 66.8% (active); in assay [10] (at 1.25 µM, OCI-P5x cells, without rucaparib), 97% (active); in [10] (at 5 µM, OCI-C5x cells, with rucaparib 10 µM, 100% = cells with rucaparib alone), 39.2% (active); in [10] (at 5 µM, OCI-C5x cells, without rucaparib) it was 56% (active). The viability was 16% (active) in [10] (at 5 µM, OCI-P5x cells, with rucaparib 20 µM, 100% = cells with rucaparib alone) and 16.9% (active) in assay [10] (at 5 µM, OCI-P5x cells, without rucaparib).
As for `CO[C@@H]1[C@@H](O)[C@H](O)[C@@H](n2c3c(Cl)cccc3c3c4c(c5c6cccc(Cl)c6[nH]c5c32)C(=O)NC4=O)O[C@H]1CO`, the AC50 was 105 nM (active) in assay [1], 209 nM (active) in [2] and 2630 nM (active) in assay [4]. In addition, the result in assay [5] was inactive.
As for `O=C(Nc1ccc(OC(F)(F)Cl)cc1)c1cnc(N2CC[C@@H](O)C2)c(-c2ccn[nH]2)c1`, in [1], the AC50 was 23500 nM (active). Besides, the result in assay [6] was inactive.
For the compound `CC(C)(O)CC(=O)NCCn1ccc2ncnc(Nc3ccc(Oc4cccc(C(F)(F)F)c4)c(Cl)c3)c21`, the AC50 in assay [1] is 18600 nM (active); in assay [2] it was 26400 nM (active); in [3], 26300 nM (active); in assay [4], 20900 nM (active). Also, the IC50 in assay [5] was 23500 nM (active). Also, the fold change in assay [7] (setting [11]) is 0.965 (inactive); in assay [7] (setting [12]), 0.647. Besides, the cell count in assay [7] (setting [13]) turned out to be 8120; in [7] (setting [14]), 8420. In addition, the z-score in [9] (setting [15]) is -0.328 (inactive); in [9] (setting [16]), 0.83.

By AC50 is commonly meant the concentration at which the activity in the assay is half-maximal. For orientation: IC50 means the point on the concentration scale where inhibition reaches its midpoint. As usually defined, the viability is a read-out of living cells in per cent, often relative to untreated cells.

The record behind these values is PubChem BioAssay.
